Compound activity: PubChem, several laboratories
tim23-1 inh: growth inhibitors of tim23-1 mutant yeast. S. cerevisiae tim23-1 growth, BacTiter-Glo luminescence, 24 h. inhibition, % at 20 µM. 330,000 tested, 1.3% active;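 active = growth inhibition of the mutant yeast at or above 50%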;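 note: temperature-sensitive mutant grown at 25 °C; plate controls were DMSO-treated mutant yeast for no effect and medium wells lacking yeast for full effect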
NALP1 yeast inh: NALP1 inhibition; S. cerevisiae NALP1/ASC/caspase-1 growth, X-gal OD620, 72 h; inhibition, % at 10 µM; 280,000 tested, 0.61% active; in the data active = inhibition mostly above about 24%, no sharp cut-off; inactive = mostly below about 32%
NLRP3 yeast inh: NALP3 inhibition in yeast | Yeast reconstituted NLRP3/ASC/caspase-1, beta-gal luminescence, 24 h | 330,000 tested, 0.39% active | AID 2825 | inhibition, % at 10 µM;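 active = inhibition of 50% or more; inactive = inhibition below 50%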;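 note: plate controls were induced DMSO wells for no effect and uninduced yeast grown without galactose for full effect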
PfHsp90 set2: reduces growth (ATP signal) of yeast expressing P. falciparum Hsp90. S. cerevisiae expressing PfHsp90, BacTiter-Glo ATP, 48 h; yeast lacking PDR1 and PDR3 efflux regulators. inhibition, % at 9.4 µM. 310,000 tested, 0.32% active. AID 504621;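 active = every replicate shows inhibition above about 80%, whatever the replicate mean, limit read from the data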;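 note: 0% = DMSO neutral controls and 100% = 20 µM radicicol positive controls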
TIM10 inh: inhibits growth of TIM10 yeast strain | S. cerevisiae TIM10 strain growth, BacTiter-Glo luminescence, 24 h | inhibition, % at 10 µM | 330,000 tested, 1.4% active;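 active = inhibition of 40% or more at the single tested concentration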;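 note: wild-type TIM10 isogenic control strain grown at permissive 25 °C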
tim10-1 inh: tim10-1 yeast growth inhibition | S. cerevisiae tim10-1 ts strain growth, BacTiter-Glo, 24 h | inhibition, % at 20 µM | 330,000 tested, 2.2% active;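 active = inhibition of at least 40%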;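 note: mutant grown at 25 °C; 0% = DMSO wells with yeast and 100% = wells holding no yeast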
tim10-1 confirm: confirmation of tim10-1 mutant yeast growth inhibitors; shares compounds with tim10-1 inh; S. cerevisiae tim10-1 ts strain growth, BacTiter-Glo, 24 h; inhibition, % at 20 µM; 7,400 tested, 56% active;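 active = inhibition of yeast growth at or above a set limit in either of two repeat tests at 20 µM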;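 note: tim10-1 mutant grown at permissive 25 °C to find synthetic lethal compounds; 0% = DMSO yeast wells and 100% = medium wells without yeast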
tim10 confirm: TIM10 yeast growth inhibition, confirmed | shares compounds with TIM10 inh | S. cerevisiae tim10 strain growth, BacTiter-Glo luminescence, 24 h | inhibition, % at 10 µM | 4,600 tested, 63% active;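 active = inhibition of yeast growth at or above a set limit in either of two replicates at 10 µM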;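 note: this counterscreen used the strain with wild-type TIM10; 0% = yeast with DMSO and 100% = medium wells lacking yeast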
tim23-1 conf: tim23-1 yeast growth inhibition, confirmed; S. cerevisiae tim23-1 growth, BacTiter-Glo luminescence, 24 h; inhibition, % at 20 µM; 4,400 tested, 83% active; shares compounds with tim23-1 inh; AID 463218;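 active = inhibition above about 39% in either of two replicate wells at 20 µM, limit read from the data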;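 note: temperature-sensitive tim23-1 mutant grown at 25 °C; 0% = DMSO wells with yeast and 100% = medium wells without yeast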
* = called active by the depositor. In the library only some 4.1% were active in any assay of this set; here they are far more common.

COc1ccc(/C=C\c2nc(=O)c3ccccc3o2)cc1 was read as tim23-1 inh 78*, NALP1 yeast inh 11, NLRP3 yeast inh 12, PfHsp90 set2 2, TIM10 inh 42*, tim10-1 inh 55*, tim10-1 confirm 46*, tim10 confirm 35* and tim23-1 conf 71*.
`O=C(NCCCc1ccccc1)Nc1cccc(Cl)c1` gave tim23-1 inh 57*, NALP1 yeast inh 47, NLRP3 yeast inh 27, PfHsp90 set2 6, TIM10 inh 46*, tim10-1 inh 44*, tim10-1 confirm 24, tim10 confirm -11 and tim23-1 conf 66*.
CCOC(=O)c1ccc(NC(=O)Nc2ncc(Cl)cc2Cl)cc1 was read as tim23-1 inh 56*, NLRP3 yeast inh 14, TIM10 inh 76*, tim10-1 inh 70*, tim10-1 confirm 78*, tim10 confirm 76* and tim23-1 conf 69*.
For COc1ccc(OC)c(C(=O)c2coc3ccc(OC(C)=O)cc23)c1 the results were tim23-1 inh 39, NALP1 yeast inh 32, NLRP3 yeast inh 20, PfHsp90 set2 -2, TIM10 inh 27 and tim10-1 inh 38.
For O=C(Nc1ccc(Cl)cc1C(=O)Nc1ccc(Br)cn1)c1ccco1 the results were tim23-1 inh 60*, NALP1 yeast inh 13, NLRP3 yeast inh 26, PfHsp90 set2 13, TIM10 inh 44*, tim10-1 inh 45*, tim10-1 confirm 42*, tim10 confirm 48* and tim23-1 conf 58*.
For CCc1c(C)nc(Nc2nc(C)c3cc(OC)ccc3n2)[nH]c1=O the results were tim23-1 inh 53*, NALP1 yeast inh -23, NLRP3 yeast inh 11, PfHsp90 set2 -11, TIM10 inh 46*, tim10-1 inh 42*, tim10-1 confirm 31*, tim10 confirm -9 and tim23-1 conf 52*.
Screening Cc1ccc(OCC(O)Cn2c(N3CCCCC3)nc3c2c(=O)[nH]c(=O)n3C)cc1C (stereo not given) returned tim23-1 inh 23, NALP1 yeast inh 7, NLRP3 yeast inh 28, PfHsp90 set2 -26, TIM10 inh 5 and tim10-1 inh 0.
`N/C(Cc1ccc([N+](=O)[O-])cc1)=N\OC(=O)c1ccccc1Br` gave tim23-1 inh 62*, NALP1 yeast inh 68*, NLRP3 yeast inh 20, PfHsp90 set2 -70, TIM10 inh 88*, tim10-1 inh 52*, tim10-1 confirm 56*, tim10 confirm -8 and tim23-1 conf 88*.
`O=C(/C=C/c1cccc([N+](=O)[O-])c1)c1cccs1` gave tim23-1 inh 52*, NALP1 yeast inh 40, NLRP3 yeast inh 26, PfHsp90 set2 93*, TIM10 inh 69*, tim10-1 inh 57*, tim10-1 confirm 52*, tim10 confirm 72* and tim23-1 conf 49*.
For Cc1ccc(S(=O)(=O)N2CCN(CC(=O)Nc3ccnn3C3CCCC3)CC2)cc1 the results were tim23-1 inh -1, NLRP3 yeast inh 11, TIM10 inh -9 and tim10-1 inh -1.
Screening COc1ccc(-n2c(/C=C3\C(=O)N(C)c4ccccc43)nc3ccccc3c2=O)cc1 returned tim23-1 inh 33, NLRP3 yeast inh 23, PfHsp90 set2 -15, TIM10 inh 12 and tim10-1 inh 24.
For Cc1c(/C=C/C(=O)c2ccc(Cl)s2)cnn1C the results were tim23-1 inh 58*, NALP1 yeast inh 2, NLRP3 yeast inh -5, TIM10 inh 48*, tim10-1 inh 45*, tim10-1 confirm 36*, tim10 confirm 37* and tim23-1 conf 47*.
Cc1ccnc(N2C(=O)c3cccc4c([N+](=O)[O-])ccc(c34)C2=O)c1 was read as tim23-1 inh 74*, NALP1 yeast inh 16, NLRP3 yeast inh 19, PfHsp90 set2 -38, TIM10 inh 90*, tim10-1 inh 90*, tim10-1 confirm 90*, tim10 confirm 97* and tim23-1 conf 78*.
